These results are taken from PubChem BioAssay AID686978 (National Center for Advancing Translational Sciences (NCATS), 2013).

Structures are written as SMILES. Among all 420,000 compounds or so, about 64,000 (15%) were called active. Roughly 27% stayed inconclusive and do not appear here. Calls follow the shape of the dose curve; as a rule, active = well fitted inhibition curve with a large enough effect; inconclusive = small, poorly fitted or top-dose-only effect; inactive = flat fitted curve, though single readings scatter. The list is a sample of the results.
% is scaled to controls: 0 for no effect and ±100 for the full control effect; potency is read from the fitted curve at half-maximal effect.

This experiment can be described thus: qHTS for Inhibitors of human tyrosyl-DNA phosphodiesterase 1 (TDP1): qHTS in cells in absence of CPT. Also: nearly all actives have a fitted effect of over 55% in size. To be noted: DT40 Tdp1-/- hTDP1 cells, no CPT, ATP luminescence, 48 h; activity change, negative = growth inhibition: at 46.2 µM (top of the series). The essentials: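 Chicken DT40 Tdp1-/- cells complemented with human TDP1, screened without camptothecin (DMSO vehicle only), 400 cells/well. Compounds pin-transferred, cells incubated at 37 °C for at least 48 hr. Growth read as ATP-dependent luminescence (CellTiter-Glo, 30 min at RT).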
On to `O=C(Cn1[nH]c(=O)c2ccccc2c1=O)Nc1cccc(-c2nnc3n2CCCCC3)c1`, for which the “activity change, negative = growth inhibition” value is -11.3% (inactive).

As for `CC(C)CCNC(=O)CCNS(=O)(=O)c1ccc(Cl)cc1`, the “activity change, negative = growth inhibition” value was -5.64% (inactive).

Consider `O=C(Nc1cc(S(=O)(=O)N2CCOCC2)ccc1N1CCOCC1)c1c(F)cccc1Cl`, for which the “activity change, negative = growth inhibition” value is -28.8% (inactive).

In the case of `Cc1ccccc1CSc1nnc(Cn2c(=O)sc3ccccc32)n1C`, the “activity change, negative = growth inhibition” value is -17.7% (inactive).

Consider `Cc1ccc(OCC(=O)Nc2nnc(-c3ccco3)s2)cc1`, for which the “activity change, negative = growth inhibition” value is 1.93% (inactive).

For `c1ccc(-c2cc(-c3ccccc3)[nH]n2)cc1`, the “activity change, negative = growth inhibition” value is -8.4% (inactive).

As to `Cn1c(CCC(=O)Nc2ccccc2F)nnc1SCC(=O)Nc1ccccc1Cl`, the “activity change, negative = growth inhibition” value was -3.12% (inactive).

Regarding `CCN(CC)S(=O)(=O)c1ccc(-c2cn3ccc(C)cc3n2)cc1`, the “activity change, negative = growth inhibition” value is -23.4% (inactive).

Turning to `N#Cc1cc2[nH]c(=O)c(=O)[nH]c2cc1[N+](=O)[O-]`, the “activity change, negative = growth inhibition” value is 9.21% (inactive).

As for `CCCCOc1ccc(Cn2c(=O)oc3ccc(C)cc32)cc1OC`, the Potency is 14.6 µM (active).

Take `Cc1c(C)n(Cc2ccc(Cl)cc2)c2ccc(C(=O)N3CCN(c4ccccc4F)CC3)cc12`: the Potency was 23.1 µM (active).

As for `CCOC(=O)c1c(-c2ccccc2)oc2cc(Br)c(O)cc12`, the “activity change, negative = growth inhibition” value was -13.2% (inactive).

On to `COc1ccccc1N1CCN(C(=O)c2ccc(Cl)c(S(=O)(=O)N3CCCC3)c2)CC1`, for which the Potency was 18.4 µM (active).

On to `CCN1C(=O)N[C@@H](c2ccccc2)C(C(=O)OC)=C1C`, for which the “activity change, negative = growth inhibition” value is -14.8% (inactive).

Take `CC(C)NC(=S)Nc1cccc2cnccc12`: the “activity change, negative = growth inhibition” value is 2.15% (inactive).

Regarding `CCOc1ccc(C(CC(=O)O)NC(=O)COc2ccccc2)cc1` (configuration not stated), the “activity change, negative = growth inhibition” value was -10% (inactive).

Regarding `O=C(Nc1cc(S(=O)(=O)N2CCOCC2)ccc1OCC(F)(F)F)c1ccc(N2CCCC2=O)cc1`, the “activity change, negative = growth inhibition” value was -18.2% (inactive).

Consider `CSc1ncccc1C(=O)Nc1ccc2c(c1)OCO2`, for which the “activity change, negative = growth inhibition” value was -15.9% (inactive).

In the case of `Cn1nnnc1SCC(=O)Nc1sccc1C(N)=O`, the “activity change, negative = growth inhibition” value was -0.145% (inactive).

For the molecule `Cc1cc(C)c(NC(=O)CSc2nc3nccnc3c(=O)n2CCc2c[nH]c3ccccc23)c(C)c1`, the “activity change, negative = growth inhibition” value is 0.0247% (inactive).

As to `CN(C)C(=O)c1cc(Br)ccc1Cl`, the “activity change, negative = growth inhibition” value was -9.43% (inactive).

With `COC(=O)C(C(=O)Nc1cccc(Cl)c1C)C1CCCC1` (configuration not stated), the “activity change, negative = growth inhibition” value was -25.4% (inactive).

Consider `Cc1cc(C)cc(NC(=O)Cn2c(=O)c3ccccc3n3nncc23)c1`, for which the “activity change, negative = growth inhibition” value was 8.04% (inactive).

For the molecule `Cc1nn(CC(=O)Nc2ccc(C#N)cc2)c(C)c1[N+](=O)[O-]`, the “activity change, negative = growth inhibition” value is -29.6% (inactive).

For the molecule `CCOc1ccc(C2C3=C(CCCC3=O)N(CC(=O)O)C3=C2C(=O)CCC3)cc1`, the “activity change, negative = growth inhibition” value was -10.5% (inactive).

`Nc1nc(COC(=O)CCC(=O)c2ccc(Cl)cc2)nc(Nc2ccccc2)n1`: the “activity change, negative = growth inhibition” value was -23% (inactive).

For `CCCCN(C)CCCNC(=O)CN1N=C(c2ccc(OC)cc2)CCC1=O`, the “activity change, negative = growth inhibition” value is -10% (inactive).

Consider `Oc1ccc(/C=N/Nc2ccc(C(F)(F)F)cn2)cc1O`, for which the Potency is 2.59 µM (active).

In the case of `Cc1cccc(C)c1NC(=O)CSc1nc2c([nH]1)c(=O)n(C)c(=O)n2C`, the “activity change, negative = growth inhibition” value is -17.3% (inactive).

For the molecule `CCOC(=O)c1c(S(=O)(=O)Nc2ccc(CN3CCC(C)CC3)cc2)c(C)n(C)c1C`, the “activity change, negative = growth inhibition” value was 6.68% (inactive).

For the molecule `CCOC(=O)c1cnc(SCC(=O)NCc2ccco2)nc1N`, the “activity change, negative = growth inhibition” value is -5.27% (inactive).

For the molecule `COc1ccc(F)cc1S(=O)(=O)N1CCCCC1`, the “activity change, negative = growth inhibition” value is -12.5% (inactive).

For `Cc1nc2cc(S(=O)(=O)C(F)(F)F)ccc2s1`, the “activity change, negative = growth inhibition” value is -6.85% (inactive).

Regarding `CCc1c(O)nc(SCC(=O)Nc2ccccc2)n(C(C)CC)c1=O` (configuration not stated), the “activity change, negative = growth inhibition” value is -22.4% (inactive).

With `CCCNCc1cc(OCC)c(OCC(=O)Nc2ccccc2)cc1Br`, the “activity change, negative = growth inhibition” value is -14.8% (inactive).

Regarding `CCOC(=O)c1cnc(Nc2nc3ccccc3o2)nc1CSC(=S)N1CCCCC1`, the Potency is 0.0326 µM (active).

Regarding `Cc1oc2cc(Br)c(O)c(Br)c2c1C(=O)c1ccccc1`, the “activity change, negative = growth inhibition” value is 0.0436% (inactive).

Consider `COCc1c(C(=O)OCC(=O)Nc2ccc(OC(F)F)cc2)oc2ccccc12`, for which the “activity change, negative = growth inhibition” value was -2.1% (inactive).

For the molecule `Cc1ccc(-c2nn(-c3ccc(F)cc3)cc2C(=O)NCC(c2cccs2)N2CCOCC2)cc1` (configuration not stated), the Potency was 14.6 µM (active).

Regarding `O=C(CSc1nc2nccnc2c(=O)n1Cc1cccs1)Nc1ccccc1F`, the “activity change, negative = growth inhibition” value is -23.8% (inactive).

Take `O=C(O)Cc1ccc(NC(=O)Nc2cccc3ccccc23)cc1`: the “activity change, negative = growth inhibition” value is 7.53% (inactive).

`NC(=O)c1ccc(N2CCOCC2)nc1`: the “activity change, negative = growth inhibition” value was 22.6% (inactive).

For `COC(=O)c1ccccc1NC(=O)CSc1ccccn1`, the “activity change, negative = growth inhibition” value was -10.7% (inactive).

For the molecule `O=C(CS(=O)(=O)c1ccccc1)Nc1ccc(S(=O)(=O)Nc2ccccn2)cc1`, the “activity change, negative = growth inhibition” value was -3.21% (inactive).

On to `Cc1ccc(C)c(N2CCN(C(=O)Cn3nc(C)c4sc5ccccc5c4c3=O)CC2)c1`, for which the Potency is 23.1 µM (active).

Regarding `C=CCC(CC=C)(C(N)=O)c1ccccc1`, the “activity change, negative = growth inhibition” value was -0.515% (inactive).

As for `O=C(CN1CCC(NC(=O)C2CC2)CC1)Nc1ccccc1[N+](=O)[O-]`, the “activity change, negative = growth inhibition” value is -8.6% (inactive).

For `c1csc(CN2CCN(Cc3cccs3)C2c2cccs2)c1`, the “activity change, negative = growth inhibition” value was 9.91% (inactive).

As for `COC(=O)[C@@]12C[C@@H](CC(=O)NCCCCc3ccccc3)C(=O)N(CCc3ccc(OC)c(OC)c3)C1=CCC(C)(C)C2`, the Potency is 20.6 µM (active).

`CC(=O)N1c2ccc(S(=O)(=O)N3CCCC(C(=O)Nc4cccc(Cl)c4)C3)cc2CC1C` (configuration not stated): the Potency is 20.6 µM (active).

Take `Clc1ccc(C[n+]2cc(-c3ccccc3)n3c2CCC3)cc1`: the Potency is 5.17 µM (active).

As to `Cc1cc(Cl)ccc1NC(=S)NCCCN1CCCC1=O`, the “activity change, negative = growth inhibition” value is 3.78% (inactive).
